# Inconclusive results are not listed. Active and inactive are the calls of the source. Cut-off read from the data, not from the text of the source, unless noted: active = inhibition above about 80%; inactive = the rest.
# What was measured:
# [1] = viability loss in pontine glioma line – cell-based, SU-DIPG-XXV, MIPE5.0, CellTiter-Glo, qHTS, dose response (AID 1347065; cut-off not given, nearly all actives have AC50 up to about 26 µM;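 note: cells exposed to compound for 48 hours before ATP readout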); conditions: CellTiter-Glo ATP luminescence
# [2] = SU-DIPG-XXV glioma cell viability, MIPE5.0 library, qHTS (AID 1347068; cut-off not given, nearly all actives have IC50 up to about 30 µM;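 for IC50: cells exposed to compound for 48 hours before viability readout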)
# [3] = JHH-DIPG-1 glioma cell viability, MIPE5.0 library, CellTiter-Glo luminescence, qHTS (AID 1347067; cut-off not given, nearly all actives have AC50 up to about 26 µM;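 note: cells exposed to compound for 48 hours before readout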); conditions: JHH-DIPG-1 glioma viability, CellTiter-Glo ATP luminescence
# [4] = LFS_MB_P medulloblastoma growth inhibition, cell-based, chromothripsis tumors, cisplatin or BGB combos (AID 1671449); conditions: LFS_MB_P medulloblastoma cells;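 note: cells exposed for 96 hours; 0% = vehicle DMSO and 100% = killing by high DMSO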
# [5] = HDN33 neuroblastoma growth inhibition, cell-based, chromothripsis tumors, cisplatin or BGB combos (AID 1671450); conditions: HDN33 neuroblastoma cells, stronger effect = higher value;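 note: cells exposed to compound for four days; 0% = vehicle DMSO and 100% = cell killing by high DMSO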
# [6] = ICB984 medulloblastoma cell growth inhibition, synergistic combos for chromothripsis tumors, cisplatin or BGB combos (AID 1671451; call rule not given here;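 note: cells exposed for 96 hours before readout; 0% = vehicle DMSO and 100% = killing by high DMSO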); conditions: ICB984 medulloblastoma cells, drug combinations, stronger effect = higher value
# [7] = LFS_MB_1R medulloblastoma cell growth inhibition, synergistic combos for chromothripsis tumors, cisplatin or BGB combos (AID 1671452); conditions: LFS_MB_1R medulloblastoma cells, stronger effect = higher value;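 note: cells exposed for 96 hours before readout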
# [8] = HTB85 osteosarcoma cell growth inhibition, synergistic combos for chromothripsis tumors, BGB or cisplatin IC20 combos (AID 1671453); conditions: HTB85 osteosarcoma cells, drug combinations, stronger effect = higher value;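 note: cells exposed for 96 hours before readout; 0% = vehicle DMSO and 100% = high DMSO killing control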
# [9] = CRL2098 osteosarcoma cell growth inhibition, synergistic combos for chromothripsis tumors, BGB or cisplatin IC20 combos (AID 1671454); conditions: CRL2098 osteosarcoma cells, drug combinations, stronger effect = higher value;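 note: cells exposed for 96 h before readout; 0% = vehicle DMSO and 100% = killing by high DMSO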
# [10] = HD-MB03 medulloblastoma cell growth inhibition, synergistic combos for chromothripsis tumors, BGB or cisplatin IC20 combos (AID 1671455; in the data active = inhibition above about 83%;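 note: 0% = vehicle DMSO and 100% = high DMSO as cytotoxic control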); conditions: HD-MB03 medulloblastoma cells, stronger effect = higher value
# [11] = UWB1.289 ovarian carcinoma cell growth inhibition, synergistic combos for chromothripsis tumors, BGB or cisplatin combos (AID 1671456); conditions: UWB1.289 ovarian carcinoma cells, stronger effect = higher value;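 note: cells exposed to compound for four days; 0% = vehicle DMSO and 100% = killing by high DMSO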
# [12] = LFS_MB_2R medulloblastoma cell growth inhibition, synergistic combos for chromothripsis tumors, cisplatin combos (AID 1671457); conditions: LFS_MB_2R medulloblastoma cells, stronger effect = higher value;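 note: cells exposed to compound for four days before readout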
# [13] = MDA-MB-436 breast carcinoma cell growth inhibition, synergistic combos for chromothripsis tumors, BGB or cisplatin combos (AID 1671458; call rule not given here;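 note: cells exposed for 96 hours; 0% = vehicle DMSO and 100% = killing by high DMSO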); conditions: MDA-MB-436 breast carcinoma growth inhibition, drug combinations, stronger effect = higher value
# [14] = UWB1.289_BRCA1 ovarian cancer growth, cell-based, BGB or cisplatin combinations (AID 1671459); conditions: UWB1.289 BRCA1 ovarian carcinoma, drug combinations, stronger effect = higher value
# [15] = human astrocyte viability loss, single and combined drugs, cytotoxicity control for chromothriptic childhood tumor combination screen, cell-based, BGB or cisplatin IC20 combos (AID 1671460); conditions: Human astrocytes, drug combinations, stronger effect = higher value;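 note: cells exposed to compounds for 96 hours before viability readout; 0% = vehicle and 100% = killing control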
# [16] = growth inhibition of BT084 medulloblastoma cells, cell-based, ICGC_MB145, cisplatin and BGB IC40 combos (AID 1671461); conditions: drug combinations, stronger effect = higher value;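 note: cells exposed to drugs for 96 hours; 0% = vehicle DMSO and 100% = high DMSO full killing control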
# [17] = growth inhibition of RCMB18 medulloblastoma cells, cell-based, cisplatin and BGB IC40 combos (AID 1671462); conditions: stronger effect = higher value;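 note: cells exposed to compound for four days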
# [18] = growth inhibition of CRL1545 osteosarcoma cells, cell-based, cisplatin and BGB IC20 combos (AID 1671464); conditions: stronger effect = higher value;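 note: cells exposed to compound for 96 hours before readout; 0% = vehicle DMSO and 100% = high DMSO killing control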
# [19] = measured here: combination with BGB IC40, at 0.05 µM
# [20] = measured here: with BGB IC20 combination, at 0.5 µM
# [21] = measured here: with cisplatin IC20 combination, at 0.5 µM
# [22] = measured here: combination with cisplatin, at 0.5 µM
# [23] = measured here: combination with cisplatin, at 5 µM
smiles,measurement,setting,value
Cc1cccc(-c2[nH]c(CNc3ccccc3F)nc2-c2ccc3ncnn3c2)n1,outcome,[1],inactive
same,outcome,[2],inactive
O=C(NCCCNC(=O)c1ccc[nH]c1=O)c1cc(-c2ccccc2)on1,outcome,[1],inactive
same,AC50,[3],14.8 µM (active)
same,outcome,[2],inactive
CC(C)(CNC(=O)c1cccc(-c2noc(C(F)(F)F)n2)c1)c1coc(-c2ccccc2)n1,AC50,[1],20.9 µM (active)
same,outcome,[2],inactive
Cc1ccc(-c2ccc(C)cn2)nc1,outcome,[1],inactive
same,outcome,[3],inactive
same,outcome,[2],inactive
O=C1Nc2nc(-c3c(O)cccc3OCC3CC3)cc([C@@H]3CCCNC3)c2CO1,AC50,[1],18.6 µM (active)
same,AC50,[3],26.3 µM (active)
same,IC50,[2],13.2 µM (active)
C=CC(=O)Nc1ccc(F)c(-c2ncnc3[nH]cc(C(=O)OCC)c23)c1,AC50,[1],18.6 µM (active)
same,AC50,[3],18.6 µM (active)
C[C@]12CCCN1CC1=NNC(=O)c3cc(F)cc4[nH]c2c1c34,AC50,[1],18.6 µM (active)
same,outcome,[3],inactive
same,outcome,[2],inactive
same,inhibition,"[4]; at 0.5 µM, stronger effect = higher value",-13.4% (inactive)
same,inhibition,"[4]; measured here: combination with BGB IC20, at 0.005 µM",-16.8%
same,inhibition,"[4]; measured here: combination with BGB IC40, at 0.005 µM",-28.9%
same,inhibition,[4]; [19],-3.06%
same,inhibition,"[4]; measured here: combination with cisplatin, at 0.5 µM, stronger effect = higher value",-13.1%
same,inhibition,"[4]; measured here: combination with cisplatin, at 5 µM, stronger effect = higher value",-44.5%
same,inhibition,"[5]; BGB combo, at 5 µM",6.78%
same,inhibition,[5]; at 0.5 µM,9.23% (inactive)
same,inhibition,"[5]; cisplatin combo, at 5 µM",35.8%
same,inhibition,[5]; [20],6.38%
same,inhibition,[5]; [21],-0.356%
same,inhibition,"[5]; single agent, at 5 µM",20.9%
same,inhibition,"[6]; BGB IC20 combo, at 0.005 µM",-2.46%
same,inhibition,"[6]; BGB IC40 combo, at 0.005 µM",-21.8%
same,inhibition,"[6]; BGB IC40 combo, at 0.05 µM",-22.5%
same,inhibition,[6]; at 0.5 µM,-38.3% (inactive)
same,inhibition,"[6]; cisplatin combo, at 0.05 µM",-27.3%
same,inhibition,"[6]; cisplatin combo, at 0.5 µM",-41.3%
same,inhibition,"[6]; cisplatin combo, at 5 µM",-0.499%
same,inhibition,"[6]; measured here: 5 uM single agent, at 5 µM",-4.83%
same,inhibition,[7]; at 0.5 µM,-20.6% (inactive)
same,inhibition,[7]; [19],7.39%
same,inhibition,[7]; [22],-14%
same,inhibition,[7]; [23],1.25%
same,inhibition,[8]; at 0.5 µM,2.64% (inactive)
same,inhibition,"[8]; measured here: with BGB IC20, at 0.5 µM",-13.5%
same,inhibition,"[8]; measured here: with BGB IC20, at 5 µM",4.08%
same,inhibition,"[8]; measured here: with cisplatin IC20, at 0.5 µM",10.2%
same,inhibition,"[8]; measured here: with cisplatin IC20, at 5 µM",21.1%
same,inhibition,"[8]; single agent, at 5 µM",23.4%
same,inhibition,[9]; at 0.5 µM,-35.2% (inactive)
same,inhibition,"[9]; measured here: combination with BGB at IC20, at 0.5 µM",1.29%
same,inhibition,"[9]; measured here: combination with cisplatin at IC20, at 0.5 µM",-26.6%
same,inhibition,[10]; at 0.5 µM,-2.5% (inactive)
same,inhibition,"[10]; measured here: combo with BGB at IC20, at 0.5 µM",-14.3%
same,inhibition,"[10]; measured here: combo with cisplatin at IC20, at 0.5 µM",6.94%
same,inhibition,[11]; at 0.5 µM,-3.02% (inactive)
same,inhibition,"[11]; measured here: inhibition with BGB combination, at 0.05 µM",-15.4%
same,inhibition,"[11]; measured here: inhibition with cisplatin combination, at 0.05 µM",-2.14%
same,inhibition,[12]; at 0.5 µM,-20.2% (inactive)
same,inhibition,[12]; [22],-18.1%
same,inhibition,[12]; [23],-24.5%
same,inhibition,[13]; at 0.5 µM,3.1% (inactive)
same,inhibition,"[13]; measured here: BGB combination, at 0.5 µM",-13.3%
same,inhibition,"[13]; measured here: BGB combination, at 5 µM",-31.4%
same,inhibition,"[13]; measured here: cisplatin combination, at 0.5 µM",5.47%
same,inhibition,"[13]; measured here: cisplatin combination, at 5 µM",22.8%
same,inhibition,"[14]; BGB combination, concentration series, at 5 µM",-3.19%
same,inhibition,[14]; at 0.5 µM,2.39% (inactive)
same,inhibition,"[14]; cisplatin combination, concentration series, at 5 µM",5.42%
same,inhibition,[15]; at 0.5 µM,14.9% (inactive)
same,inhibition,"[15]; measured here: combo with BGB IC20, at 0.5 µM",12%
same,inhibition,"[15]; measured here: combo with cisplatin IC20, at 0.5 µM",13.1%
same,inhibition,[16]; at 0.5 µM,-23% (inactive)
same,inhibition,"[16]; cisplatin combination, at 0.5 µM",-25.6%
same,inhibition,"[16]; cisplatin combination, at 5 µM",-25.6%
same,inhibition,"[16]; measured here: BGB IC40 combination 0.05 uM, at 0.05 µM",-29%
same,inhibition,"[16]; single agent, at 5 µM",-12.6%
same,inhibition,[17]; at 0.5 µM,-18.5% (inactive)
same,inhibition,"[17]; cisplatin combo, at 5 µM",3.33%
same,inhibition,"[17]; measured here: BGB IC40 combination, at 0.05 µM",-15.1%
same,inhibition,[17]; [22],-6.38%
same,inhibition,"[17]; single agent, at 5 µM",-28.1%
same,inhibition,[18]; at 0.5 µM,7.98% (inactive)
same,inhibition,[18]; [20],-8.07%
same,inhibition,[18]; [21],16%
same,inhibition,"[18]; single agent, at 0.05 µM",13.9%
same,inhibition,"[18]; single agent, at 5 µM",35%

# Source: PubChem BioAssay
